From PubChem BioAssay AID504884 (Broad Institute, 2011)
Hit rate of the full screen: of about 360,000 compounds, about 230 (0.064%) were called active. This is one part of a sample in which actives are shown more often than they occur. A number with no mark means an inactive call. Rule as the data show it: active = activity above about 50% (passing the limit was not always enough); inconclusive = no clear call, values can overlap the other calls.

Tested on: DNA topoisomerase I (Yersinia pestis CO92)
Test: Yersinia pestis topoisomerase I inhibitors, primary screen, biochemical, cleavage product accumulation, plate reader, single point (AID 504884)
Details: Y. pestis Topo-I cleavage product accumulation, at 10 µM, stronger effect = higher value

Compound | activity
Cc1ccc(N2C(=O)CC(NCc3ccc4c(c3)OCO4)C2=O)cc1Cl (stereo not drawn) | 4.73%
COc1ccc(N(CC(=O)NC2CCCCC2)C(=O)CNC(=O)c2ccco2)c(OC)c1 | 18.1%
CN(C)C(CNC(=O)c1ccc(S(=O)(=O)NCc2ccco2)cc1)c1ccccc1 (stereo not drawn) | 2.31%
Nc1nc(SCC(=O)NN(c2ccccc2)c2ccccc2)n[nH]1 | -4.71%
CCOc1ccccc1OCC(=O)Nc1ccccc1C(=O)NC1CC1 | -3.16%
CC1(Oc2ccccc2-c2ccno2)CCN(Cc2ccc(-c3ccccc3)o2)C1 (stereo not drawn) | 24%
N#CC(C#N)=CN=c1ccn(Cc2ccc(Cl)cc2Cl)cc1 | 1.09%
CCC1C=C(c2ccccc2)C=CN=C1N(CC)CC (stereo not drawn) | 0.893%
COc1cccc2c1OCC(C(=O)NCc1ccc(Cl)cc1Cl)=C2 | 5.83%
Cc1ccc(F)cc1S(=O)(=O)Nc1cccc(C(=O)N2CCCC(C(N)=O)C2)c1 (stereo not drawn) | 0.477%
CS(=O)(=O)c1sc(C(=O)NC(=S)Nc2ccc(OC(F)(F)F)cc2)c2c1C=CCC2 | 6.39%
CCc1nc2c(OCCC3CCCCC3)cccn2c1N(C)C(=O)c1ccco1 | 31.3%
COC(=O)CN1C(=O)[C@H]2[C@@H](C3CC3)N3C(=O)CN(Cc4ccc(-c5ccccc5)cc4)C(=O)[C@@]3(Cc3ccccc3)[C@H]2C1=O | 35.2%
Cc1ccc(C)c(N(CC(=O)NCc2ccco2)C(=O)CCC(=O)Nc2ccccn2)c1 | 18.9%
CCn1ncc(C2=NOC(C(=O)Nc3ccccc3C(=O)OC)C2)c1C (stereo not drawn) | 16.1%
CC(C)CCNC(=O)C(C)N(C(=O)Cn1nnc(-c2ccc(F)cc2)n1)C1CCCC1 (stereo not drawn) | 21.2%
COCCCNC(=O)C1CC(=O)N(CCc2ccc(F)cc2)C1 (stereo not drawn) | -2.65%
CCc1ccc(C(=O)OCC(=O)NCC(F)(F)F)cc1 | 7.38%
CCN(C(=O)COc1ccc(C(=O)c2ccccc2)cc1)c1ccccc1 | 51.2% (active)

Compound | activity
c1ccc(CC2CCN(c3nc4ccccc4n4cnnc34)CC2)cc1 | 27.5%
COc1ccccc1-c1n[nH]c2c1[C@H](C)CC[C@H]2C(C)C | 29.7%
Cc1cc(Cl)c(S(=O)(=O)NCc2cccnc2)cc1OCC(N)=O | -1.35%
O=S(=O)(Nc1ccc(Cl)cn1)c1cnc(Cl)c(Br)c1 | 2.02%
COc1ccc(N(Cc2cc3ccc(C)cc3[nH]c2=O)S(=O)(=O)c2ccccc2)cc1 | 29.4%
CN(C)c1ccc(C(=S)N2CCN(C(=S)Nc3ccc(Cl)cc3)CC2)cc1 | 3.46%
CC(C)Oc1ccc(CN2CCC2(C)C(=O)NCc2ccc(C(F)(F)F)cc2)cc1 (stereo not drawn) | 15.8%
CC=CCn1c(SCCCc2ccccc2)nc2c1c(=O)[nH]c(=O)n2C | 14.6%
COc1cc([N+](=O)[O-])ccc1NC(=O)COC(=O)CCOc1ccc(C)cc1 | -0.7%
Cc1nc2c(ncn2-c2ccccc2)c(=O)n1NC(=O)CN1CCCC1 | -2.1%
O=S(=O)(c1cccc2nonc12)N1CCN(c2cccc(Cl)c2)CC1 | 8.66%
CCN(CC)S(=O)(=O)c1ccc(N2CCOCC2)c(NC(=O)C(C)Oc2ccc(F)cc2)c1 (stereo not drawn) | 18%
Cc1ccc(-n2ncc3c(Nc4cccc(C(=O)O)c4)ncnc32)cc1 | -7.17%
CCC1(C)NC(=O)N(CC(=O)N2CCN(c3cccc(Cl)c3)CC2)C1=O (stereo not drawn) | 2.38%
CC(C)CN(C(=O)Cn1c(=O)cnc2ccccc21)C1CCS(=O)(=O)C1 (stereo not drawn) | 1.02%
CCc1ccccc1NC(=S)Nc1cc(OC)c(NC(=O)C(C)C)cc1OC | -1.32%
COc1c(C)c2c(c(O)c1C/C=C(\C)CCC(=O)O)C(=O)OC2 | 5.68%
CCCCNC(=O)c1ccccc1NC(=O)c1ccccc1N(C)S(C)(=O)=O | 8.01%
CCc1ccccc1NC(=O)/C(=C/c1ccccc1)c1ccccc1 | 58.2% (active)
